# Measured values from PubChem BioAssay.
# Where “and” joins values, the source holds several entries; their conditions need not be identical. Equal values may be shown once. Calls of active or inactive are those of the source.
# How the values were obtained:
# [1] = optical density shifts of acrAB sulA E. coli – strain DRC41, OD650, 48 h, E. coli filamentation inducer project, primary screen (AID 1152); conditions: higher = more signal, called active from +8 up or from −8 down;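 note: E. coli MC1000 strain DRC41 lacking acrAB efflux pump and sulA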
# [2] = probe aLefty1 binding on compound microarray – biochemical, small-molecule microarray, 635/667 nm fluorescence, primary screen (AID 1153); conditions: higher = more signal;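 note: score merges spot fluorescence with signal-to-noise ratio from the scanned slide images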
# [3] = plasmodial surface anion channel blockers, osmotic lysis – cell-based, P. falciparum Indochina, OD700, 1 h, primary screen (AID 1154); conditions: P. falciparum Indochina infected RBC osmotic lysis, higher = more signal, called active from +8 up or from −8 down
# [4] = plasmodial surface anion channel blockers, osmotic lysis – cell-based, P. falciparum Indochina, OD700, 2 h, primary screen (AID 1155);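 note: lysis reports solute entry through the parasite surface anion channel PSAC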; conditions: P. falciparum Indochina infected erythrocytes, higher = more signal, called active from +8 up or from −8 down
# [5] = changes in parasitized red cell lysis, either direction – P. falciparum Indochina, OD700, 3 h, PSAC antagonist project, primary screen (AID 1156); conditions: P. falciparum-infected erythrocytes, osmotic lysis, higher = more signal, called active from +8 up or from −8 down
# [6] = plasmodial surface anion channel blockers, osmotic lysis – cell-based, P. falciparum Indochina, OD700, 18 h, primary screen (AID 1157); conditions: P. falciparum Indochina infected erythrocytes, osmotic lysis OD700, 18 h; higher = more signal, called active from +8 up or from −8 down
# [7] = S6 kinase pathway phospho-S6 level changes – cell-based, A549, cytoblot, luminescence, serum-stimulated, primary screen (AID 1158); conditions: 5 h, higher = more signal;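 note: serum-stimulated A549 lung adenocarcinoma cells; signal is phosphorylated S6 detected by cytoblot immunostaining with HRP secondary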
# [8] = target: NADPH oxidase 2 (Homo sapiens) (UniProt P04839); test: compounds shifting NOX2 Amplex Red fluorescence – cell-based, HEK293-NOX2, PMA-stimulated, NOX inhibitor project, primary screen (AID 1159); conditions: 45 min, higher = more signal, called active from +8 up or from −8 down; note: test concentration not given here
# [9] = target: NADPH oxidase 4 (Homo sapiens) (UniProt Q9NPH5); test: compounds shifting NOX4 Amplex Red fluorescence – cell-based, HEK293-NOX4, tetracycline-induced, NOX inhibitor project, primary screen (AID 1160); conditions: HEK293-NOX4, Amplex Red H2O2 fluorescence, 45 min; higher = more signal, called active from +8 up or from −8 down
# [10] = target: NADPH oxidase 5 (Homo sapiens) (UniProt Q96PH1); test: compounds shifting NOX5 Amplex Red fluorescence – cell-based, HEK293-NOX5, NOX inhibitor project, primary screen (AID 1161); conditions: HEK293-NOX5, ionomycin, 45 min, higher = more signal
# [11] = compound effects on lung adenocarcinoma cell viability – A549, calcein-AM fluorescence, 48 h, basal, profiling panel (AID 1162); conditions: higher = more signal; note: test concentration not given here
# [12] = compound effects on differentiated 3T3-L1 adipocyte viability – cell-based, 3T3-L1 adipocytes, calcein-AM fluorescence, 48 h, basal, profiling panel (AID 1163); conditions: 3T3-L1 adipocytes viability, higher = more signal; note: test concentration not given here
# [13] = compound effects on hepatocellular carcinoma cell viability – HepG2, calcein-AM fluorescence, 48 h, basal, profiling panel (AID 1164); conditions: higher = more signal; note: test concentration not given here
# [14] = compound effects on multiple myeloma cell viability – MM1S, calcein-AM fluorescence, 48 h, basal, profiling panel (AID 1165); conditions: higher = more signal; note: test concentration not given here
# [15] = calcein-AM signal in unstimulated myeloma cells – cell-based, calcein-AM fluorescence, 48 h, PK04 Diversity Set, profiling panel (AID 1166); conditions: RPMI8226 myeloma viability, higher = more signal;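 note: cells grown under basal conditions without added stimulus; test concentration not given here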
# [16] = JC-1 mitochondrial signal, unstimulated HepG2 cells – cell-based, JC-1 fluorescence, 24 h, 100 nL compound, profiling panel (AID 1167); conditions: HepG2 mitochondrial potential, higher = more signal; note: test concentration not given here
# [17] = JC-1 mitochondrial signal, unstimulated adipocytes – cell-based, JC-1 fluorescence, 3T3-L1 adipocytes, 24 h, 100 nL compound, profiling panel (AID 1168); conditions: JC-1 mitochondrial fluorescence, higher = more signal, called active from +8 up or from −8 down; note: test concentration not given here
# [18] = JC-1 mitochondrial signal, unstimulated myeloma cells – cell-based, JC-1 fluorescence, RPMI8226, 24 h, 100 nL compound, profiling panel (AID 1169); conditions: JC-1 mitochondrial potential fluorescence, higher = more signal; note: test concentration not given here
# [19] = JC-1 mitochondrial signal, unstimulated MM1S myeloma – cell-based, JC-1 fluorescence, 24 h, 100 nL compound, profiling panel (AID 1170); conditions: MM1S mitochondrial potential, higher = more signal; note: test concentration not given here
# [20] = resazurin metabolic signal in A549 cells – cell-based, resazurin fluorescence, 24 h, PK04 Diversity Set, profiling panel (AID 1171); conditions: A549 viability, higher = more signal, called active from +8 up or from −8 down; note: test concentration not given here
# Chain of NADPH oxidase 5 (Homo sapiens) (Q96PH1 whole entry, looked up): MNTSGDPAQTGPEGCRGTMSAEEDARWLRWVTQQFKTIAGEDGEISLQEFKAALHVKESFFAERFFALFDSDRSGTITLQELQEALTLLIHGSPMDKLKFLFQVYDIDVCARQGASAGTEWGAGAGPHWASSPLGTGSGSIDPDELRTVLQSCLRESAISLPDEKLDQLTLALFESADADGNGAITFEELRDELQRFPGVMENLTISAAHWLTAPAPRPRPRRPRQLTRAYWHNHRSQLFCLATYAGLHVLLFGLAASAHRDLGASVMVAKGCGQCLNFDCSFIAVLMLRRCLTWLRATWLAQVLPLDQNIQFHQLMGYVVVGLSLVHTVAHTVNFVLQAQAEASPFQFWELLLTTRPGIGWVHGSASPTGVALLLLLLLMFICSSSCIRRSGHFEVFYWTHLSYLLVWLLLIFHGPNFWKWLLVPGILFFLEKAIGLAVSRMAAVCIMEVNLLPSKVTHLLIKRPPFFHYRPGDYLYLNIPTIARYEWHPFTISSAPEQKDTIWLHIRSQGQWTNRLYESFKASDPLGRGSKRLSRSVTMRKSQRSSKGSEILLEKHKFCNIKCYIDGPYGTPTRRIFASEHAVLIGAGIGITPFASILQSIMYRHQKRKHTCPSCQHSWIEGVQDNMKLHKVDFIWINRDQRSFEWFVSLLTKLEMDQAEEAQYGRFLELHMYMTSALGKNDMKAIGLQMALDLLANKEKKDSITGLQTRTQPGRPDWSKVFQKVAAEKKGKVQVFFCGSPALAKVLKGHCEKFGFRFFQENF
# Chain of NADPH oxidase 4 (Homo sapiens) (Q9NPH5 whole entry, looked up): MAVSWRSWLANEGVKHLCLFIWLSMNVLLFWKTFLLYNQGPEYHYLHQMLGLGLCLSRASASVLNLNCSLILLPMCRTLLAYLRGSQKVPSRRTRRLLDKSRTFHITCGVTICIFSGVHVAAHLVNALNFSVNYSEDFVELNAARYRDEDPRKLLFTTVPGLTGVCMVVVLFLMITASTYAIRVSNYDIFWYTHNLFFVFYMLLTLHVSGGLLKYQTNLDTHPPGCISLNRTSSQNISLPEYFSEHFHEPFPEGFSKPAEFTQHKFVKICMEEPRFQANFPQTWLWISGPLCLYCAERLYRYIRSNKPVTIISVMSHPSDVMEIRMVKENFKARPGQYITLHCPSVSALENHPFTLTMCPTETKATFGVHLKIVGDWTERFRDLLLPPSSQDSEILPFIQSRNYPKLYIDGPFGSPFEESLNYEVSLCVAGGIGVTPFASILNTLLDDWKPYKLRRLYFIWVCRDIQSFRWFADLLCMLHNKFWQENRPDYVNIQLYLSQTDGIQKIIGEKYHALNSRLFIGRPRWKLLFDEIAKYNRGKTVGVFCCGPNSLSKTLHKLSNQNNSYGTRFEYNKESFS
# Chain of NADPH oxidase 2 (Homo sapiens) (P04839 whole entry, looked up): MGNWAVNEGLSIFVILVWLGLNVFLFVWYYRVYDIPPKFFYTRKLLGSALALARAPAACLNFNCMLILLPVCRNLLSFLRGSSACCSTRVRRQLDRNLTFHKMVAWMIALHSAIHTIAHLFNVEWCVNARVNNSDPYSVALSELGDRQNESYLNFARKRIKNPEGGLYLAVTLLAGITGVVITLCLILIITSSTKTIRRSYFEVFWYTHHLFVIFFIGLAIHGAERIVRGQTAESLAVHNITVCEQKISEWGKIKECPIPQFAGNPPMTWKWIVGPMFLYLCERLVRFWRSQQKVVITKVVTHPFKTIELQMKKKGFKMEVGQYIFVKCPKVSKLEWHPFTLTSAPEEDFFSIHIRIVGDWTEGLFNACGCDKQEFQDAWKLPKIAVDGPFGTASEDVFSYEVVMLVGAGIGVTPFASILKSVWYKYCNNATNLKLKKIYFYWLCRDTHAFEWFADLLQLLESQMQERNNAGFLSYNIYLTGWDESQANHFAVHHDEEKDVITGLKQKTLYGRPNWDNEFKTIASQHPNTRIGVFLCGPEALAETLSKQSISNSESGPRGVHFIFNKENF
Compound,z-score [1],composite z-score [2],z-score [3],z-score [4],z-score [5],z-score [6],z-score [7],z-score [8],z-score [9],z-score [10],z-score [11],z-score [12],z-score [13],z-score [14],z-score [15],z-score [16],z-score [17],z-score [18],z-score [19],z-score [20]
CCN1C(=O)[C@H]2[C@H]3[C@H](O)[C@H](O)CC(=NOC)[C@@H]3CC[C@H]2C1=O,-0.589 (inactive),-0.0654,0.637 (inactive),0.628 (inactive),0.47 (inactive),0.269 (inactive),0.815,-0.0884 (inactive),0.545 (inactive),-0.274,0.357,-0.344,-0.0225,-0.106,0.887,0.459,1.7 (inactive),0.0805,-0.218,-0.562 (inactive)
C[C@@H]1CC[C@@H](C(=O)O)N[C@H]1c1ccc(-c2ccco2)cc1,-0.601 (inactive),0.0721,0.732 (inactive),1.2 (inactive),0.871 (inactive),0.883 (inactive),-0.282,-0.71 (inactive),0.156 (inactive),0.798,1.11,-0.396,0.229,0.617,0.404,1.49,0.309 (inactive),-0.636,0.496,0.115 (inactive)
C=CC[C@H](O)c1ccc(OCCO)cc1,-0.349 (inactive) and -0.895 (inactive),-0.017 and -0.491,0.965 (inactive) and 1.27 (inactive),0.396 (inactive) and -0.262 (inactive),-0.0706 (inactive) and -0.94 (inactive),0.475 (inactive) and 0.084 (inactive),0.263 and 0.368,-0.317 (inactive) and -0.425 (inactive),-0.103 (inactive) and 0.574 (inactive),0.811 and 0.51,-0.168 and -0.248,-0.219 and -0.258,-0.267 and 0.456,0.842 and -1.08,-0.252 and -0.209,-0.301 and -0.603,-0.315 (inactive) and 0.251 (inactive),-0.0607 and 0.117,0.319 and -0.662,-0.233 (inactive) and -0.884 (inactive)
COC(=O)C1=C(C)N(Cc2ccccc2)C2=C3C(=O)N(c4ccccc4)C(=O)[C@@H]3[C@@](O)(C(=O)OC)C(=O)N2[C@@H]1c1ccccc1,0.417 (inactive) and 0.339 (inactive),0.0752 and -0.0984,0.518 (inactive) and 0.516 (inactive),0.372 (inactive) and -0.427 (inactive),0.509 (inactive) and 0.736 (inactive),0.54 (inactive) and -0.962 (inactive),-0.528 and 1.43,-0.0787 (inactive) and 0.333 (inactive),-0.0918 (inactive) and 0.833 (inactive),-0.244 and 0.251,1.52 and 2.18,0.0671 and 1.01,0.286 and -0.126,-0.532 and 0.354,0.585 and 1.26,0.889 and 1.68,0.143 (inactive) and 1.26 (inactive),-0.87 and -0.111,0.702 and 0.136,0.497 (inactive) and 0.767 (inactive)
C=C[C@H](C)[C@H](O)c1ccc(O)c2ccccc12,2.14 (inactive) and 2.25 (inactive),-0.31 and -0.201,0.656 (inactive) and 0.845 (inactive),-0.627 (inactive) and -0.531 (inactive),-0.984 (inactive) and -0.529 (inactive),-0.408 (inactive) and -1.21 (inactive),1.13 and 0.885,-5.4 (inactive) and -5.09 (inactive),-0.841 (inactive) and -0.878 (inactive),0.582 and 1.17,0.0619 and 0.429,0.114 and -0.0793,-0.461 and 0.756,-2.53 and -2.69,-0.233 and -0.17,-1.28 and -0.0285,-0.193 (inactive) and 1.11 (inactive),-1.01 and 0.71,-1.76 and 0.307,-0.52 (inactive) and -0.539 (inactive)
C=CCN(Cc1ccccc1)C(=O)C1N(CCCCCCO)C(=O)C2C(C(=O)O)C3C=CC21O3 (stereo not given),-0.107 (inactive) and 0.999 (inactive),-0.0508 and -0.101,0.506 (inactive) and 0.459 (inactive),-0.232 (inactive) and -0.314 (inactive),-0.911 (inactive) and -0.362 (inactive),0.135 (inactive) and 0.161 (inactive),-0.276 and 0.27,0.498 (inactive) and 0.0836 (inactive),-0.308 (inactive) and -0.348 (inactive),0.751 and 0.232,-0.217 and 0.516,0.231 and 0.375,-0.642 and -0.438,-0.184 and -0.0762,0.462 and 1.64,-0.678 and -0.391,0.201 (inactive) and 0.867 (inactive),-0.0429 and 0.0701,-0.252 and -0.0839,-0.0083 (inactive) and 0.239 (inactive)
